Source: PubChem BioAssay (NCI)
The panel holds about 83,000 compounds, 20% with a hit somewhere; the sample as a whole holds those more often.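 Interpretation: 100, growth as untreated; towards 0, rising growth inhibition; 0, no net growth; 0 to -100, cell death. Compounds scoring below 10 were considered active.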 Unmarked numbers belong to inactive results. Calls of active or inactive are those of the source.

Legend:
Assay in all cases: NCI-60 one-dose screen, 48 h (100 = growth as untreated, 0 = no growth, -100 = all killed)
Conditions in all cases: 10 µM unless noted
NCI-H23 lung = test system: NCI-H23 lung
NCI-H226 lung = test system: NCI-H226 lung
NCI-H322M lung = test system: NCI-H322M lung
HOP-62 NSCLC = test system: HOP-62 NSCLC
NCI-H460 lung = test system: NCI-H460 lung
HOP-92 NSCLC = test system: HOP-92 NSCLC
NCI-H522 lung = test system: NCI-H522 lung
A549/ATCC NSCLC = test system: A549/ATCC NSCLC
786-0 renal = test system: 786-0 renal
COLO 205 colon = test system: COLO 205 colon

Structure (SMILES): CCCN(CCC)CN(CCC)CCC
- growth (NCI-H23 lung): 96.5%
- growth (NCI-H226 lung): 95.3%
- growth (NCI-H322M lung): 97.6%
- growth (HOP-62 NSCLC): 113%
- growth (NCI-H460 lung): 107%
- growth (HOP-92 NSCLC): 91.8%
- growth (NCI-H522 lung): 101%
- growth (A549/ATCC NSCLC): 91.1%
- growth (786-0 renal): 94.8%
- growth (COLO 205 colon): 116%

Structure (SMILES): CC[C@H](Nc1cc(C)nc(N)n1)c1nc2cccc(NCc3ccc(C(=O)NO)cc3)c2c(=O)n1-c1ccccc1
- growth (NCI-H23 lung): -6.84% (active)
- growth (NCI-H226 lung): 64.7%
- growth (NCI-H322M lung): 47.7%
- growth (HOP-62 NSCLC): 34.5%
- growth (NCI-H460 lung): 30.1%
- growth (HOP-92 NSCLC): -3.07% (active)
- growth (NCI-H522 lung): -63.7% (active)
- growth (A549/ATCC NSCLC): 60.1%
- growth (786-0 renal): 44.1%
- growth (COLO 205 colon): -51.8% (active)

Structure (SMILES): COc1cc(C2C(C(=O)c3cccs3)=C(O)C(=O)N2CCN2CCOCC2)cc(OC)c1OC (stereo not given)
- growth (NCI-H23 lung): 103%
- growth (NCI-H226 lung): 103%
- growth (NCI-H322M lung): 102%
- growth (HOP-62 NSCLC): 107%
- growth (NCI-H460 lung): 101%
- growth (HOP-92 NSCLC): 99.8%
- growth (NCI-H522 lung): 92.2%
- growth (A549/ATCC NSCLC): 104%
- growth (786-0 renal): 103%
- growth (COLO 205 colon): 111%

Structure (SMILES): CCOC(=O)c1ccc2c(c1)nc(/C=C/c1ccc(Cl)cc1)n2-c1cc(C(C)(C)C)[nH]n1
- growth (NCI-H23 lung): 77.6%
- growth (NCI-H226 lung): 44.5%
- growth (NCI-H322M lung): 48.7%
- growth (HOP-62 NSCLC): 43.1%
- growth (NCI-H460 lung): 59%
- growth (HOP-92 NSCLC): 48.2%
- growth (NCI-H522 lung): 52.2%
- growth (A549/ATCC NSCLC): 32.8%
- growth (786-0 renal): 42.7%
- growth (COLO 205 colon): 62.5%

Structure (SMILES): O=S(=O)(Nc1ccc(Cl)cc1Cl)c1ccc(-c2cnc(C3CC3)o2)cc1
- growth (NCI-H23 lung): 28.2%
- growth (NCI-H226 lung): 59%
- growth (NCI-H322M lung): 36.5%
- growth (HOP-62 NSCLC): 31.5%
- growth (NCI-H460 lung): 12.7%
- growth (HOP-92 NSCLC): 51.2%
- growth (NCI-H522 lung): -1.33% (active)
- growth (A549/ATCC NSCLC): 26.5%
- growth (786-0 renal): 41.4%
- growth (COLO 205 colon): 4.78% (active)

Structure (SMILES): CN1CCCCC1CCN1c2ccccc2Sc2ccc(Br)cc21 (stereo not given)
- growth (NCI-H23 lung): 77.4%
- growth (NCI-H226 lung): 89.9%
- growth (NCI-H322M lung): 59.1%
- growth (HOP-62 NSCLC): 85.7%
- growth (NCI-H460 lung): 64.9%
- growth (HOP-92 NSCLC): 45.5%
- growth (NCI-H522 lung): 62.9%
- growth (A549/ATCC NSCLC): 67.5%
- growth (786-0 renal): 55%
- growth (COLO 205 colon): 51.5%

Structure (SMILES): CC(C)n1cc2c(N)ncnc2n1
- growth (NCI-H23 lung): 103%
- growth (NCI-H226 lung): 94.5%
- growth (NCI-H322M lung): 86.6%
- growth (HOP-62 NSCLC): 96.4%
- growth (NCI-H460 lung): 107%
- growth (HOP-92 NSCLC): 144%
- growth (NCI-H522 lung): 99.3%
- growth (A549/ATCC NSCLC): 102%
- growth (786-0 renal): 100%
- growth (COLO 205 colon): 118%

Structure (SMILES): COc1ccc(/C=c2/c(=O)[nH]c3nc4sc(C)c(C)c4c(=O)n23)cc1
- growth (NCI-H23 lung): 90.7%
- growth (NCI-H226 lung): 94%
- growth (NCI-H322M lung): 98.7%
- growth (HOP-62 NSCLC): 100%
- growth (NCI-H460 lung): 88.3%
- growth (HOP-92 NSCLC): 92.6%
- growth (NCI-H522 lung): 74.4%
- growth (A549/ATCC NSCLC): 79.7%
- growth (786-0 renal): 88.1%
- growth (COLO 205 colon): 111%

Structure (SMILES): NC1=CSC2=N/C(=C\c3ccc(Cl)cc3)C(=O)N12
- growth (NCI-H23 lung): 72.6%
- growth (NCI-H226 lung): 80.3%
- growth (NCI-H322M lung): 95.7%
- growth (HOP-62 NSCLC): 83.5%
- growth (NCI-H460 lung): 62.1%
- growth (HOP-92 NSCLC): 69.5%
- growth (NCI-H522 lung): 33.8%
- growth (A549/ATCC NSCLC): 74.2%
- growth (786-0 renal): 81.4%
- growth (COLO 205 colon): 90%

Structure (SMILES): Cc1csc2ccc(Cl)cc12
- growth (NCI-H23 lung): 97.8%
- growth (NCI-H226 lung): 104%
- growth (NCI-H322M lung): 101%
- growth (HOP-62 NSCLC): 96.6%
- growth (NCI-H460 lung): 106%
- growth (HOP-92 NSCLC): 104%
- growth (NCI-H522 lung): 89%
- growth (A549/ATCC NSCLC): 109%
- growth (786-0 renal): 105%
- growth (COLO 205 colon): 105%

Structure (SMILES): COc1cc2c(=O)n(CC3CCCCC3)c3c4cc[nH]c4ncc3c2cc1OC
- growth (NCI-H23 lung): 45.3%
- growth (NCI-H226 lung): 34.5%
- growth (NCI-H322M lung): 59%
- growth (HOP-62 NSCLC): 19.2%
- growth (NCI-H460 lung): 21.1%
- growth (HOP-92 NSCLC): 1.65% (active)
- growth (NCI-H522 lung): 35.1%
- growth (A549/ATCC NSCLC): 31.6%
- growth (786-0 renal): 46.4%
- growth (COLO 205 colon): 6.79% (active)

Structure (SMILES): CCCCN(CCCC)CCC(C)(O)c1cc2ccccc2c2ccccc12 (stereo not given)
- growth (NCI-H23 lung): 83.8%
- growth (NCI-H226 lung): 107%
- growth (NCI-H322M lung): 73.5%
- growth (HOP-62 NSCLC): 106%
- growth (NCI-H460 lung): 90.1%
- growth (HOP-92 NSCLC): 44.2%
- growth (NCI-H522 lung): 91.4%
- growth (A549/ATCC NSCLC): 83.5%
- growth (786-0 renal): 103%
- growth (COLO 205 colon): 92.7%

Structure (SMILES): COc1c(Cl)cc(Cl)cc1Cl
- growth (NCI-H23 lung): 108%
- growth (NCI-H226 lung): 110%
- growth (NCI-H322M lung): 129%
- growth (HOP-62 NSCLC): 97.5%
- growth (NCI-H460 lung): 97.8%
- growth (HOP-92 NSCLC): 116%
- growth (NCI-H522 lung): 103%
- growth (A549/ATCC NSCLC): 116%
- growth (786-0 renal): 112%
- growth (COLO 205 colon): 116%

Structure (SMILES): CC[C@H](Nc1nc(N)nc(C)c1C#N)c1nc2cccc(NCc3ccc(C(=O)NO)cc3)c2c(=O)n1-c1ccccc1
- growth (NCI-H23 lung): -22.9% (active)
- growth (NCI-H226 lung): 24.3%
- growth (NCI-H322M lung): 15%
- growth (HOP-62 NSCLC): 9.2% (active)
- growth (NCI-H460 lung): 3.85% (active)
- growth (HOP-92 NSCLC): -16.7% (active)
- growth (NCI-H522 lung): -37.6% (active)
- growth (A549/ATCC NSCLC): 1.14% (active)
- growth (786-0 renal): 6.94% (active)
- growth (COLO 205 colon): -2.48% (active)

Structure (SMILES): COc1ccc(C(=O)c2sc3nc4c(cc3c2N)CCCC4)cc1OC
- growth (NCI-H23 lung): 39.3%
- growth (NCI-H226 lung): 37.1%
- growth (NCI-H322M lung): 86.8%
- growth (HOP-62 NSCLC): 38.5%
- growth (NCI-H460 lung): 13%
- growth (HOP-92 NSCLC): 67.3%
- growth (NCI-H522 lung): 12.6%
- growth (A549/ATCC NSCLC): 41.4%
- growth (786-0 renal): 66.1%
- growth (COLO 205 colon): 16.5%

Structure (SMILES): COc1ccc(C/C(C)=C(\c2ccc(OCCN3CCCCCC3)cc2)c2ccc(OC(=O)C3CCCCC3)cc2)cc1
- growth (NCI-H23 lung): 63.5%
- growth (NCI-H226 lung): 78.3%
- growth (NCI-H322M lung): 73.5%
- growth (HOP-62 NSCLC): 74.5%
- growth (NCI-H460 lung): 38.1%
- growth (HOP-92 NSCLC): 19.6%
- growth (NCI-H522 lung): 63.4%
- growth (A549/ATCC NSCLC): 65.2%
- growth (786-0 renal): 68.9%
- growth (COLO 205 colon): 10.5%

Structure (SMILES): CC(=O)OCC1OC(OC2=C(CC=C(Cl)Cl)C(=O)c3ccccc3C2=O)C(OC(C)=O)C(OC(C)=O)C1OC(C)=O (stereo not given)
- growth (NCI-H23 lung): 105%
- growth (NCI-H226 lung): 85%
- growth (NCI-H322M lung): 102%
- growth (HOP-62 NSCLC): 92.7%
- growth (NCI-H460 lung): 95.1%
- growth (HOP-92 NSCLC): -9.2% (active)
- growth (NCI-H522 lung): 3.88% (active)
- growth (A549/ATCC NSCLC): 102%
- growth (786-0 renal): 102%
- growth (COLO 205 colon): 97.6%

Structure (SMILES): COc1ccc(C2Nc3ccccc3-n3cccc32)cc1 (stereo not given)
- growth (NCI-H23 lung): 80.4%
- growth (NCI-H226 lung): 96.7%
- growth (NCI-H322M lung): 97%
- growth (HOP-62 NSCLC): 104%
- growth (NCI-H460 lung): 102%
- growth (HOP-92 NSCLC): 74.2%
- growth (NCI-H522 lung): 95.7%
- growth (A549/ATCC NSCLC): 104%
- growth (786-0 renal): 111%
- growth (COLO 205 colon): 126%

Structure (SMILES): Cc1ccc2c(NCCCN(C)C)c3c(C)nn(C)c3nc2c1
- growth (NCI-H23 lung): 51.6%
- growth (NCI-H226 lung): 41.7%
- growth (NCI-H322M lung): 34.5%
- growth (HOP-62 NSCLC): 41.1%
- growth (NCI-H460 lung): 8.82% (active)
- growth (HOP-92 NSCLC): 30%
- growth (NCI-H522 lung): 28.3%
- growth (A549/ATCC NSCLC): 13.7%
- growth (786-0 renal): 37.1%
- growth (COLO 205 colon): 13.4%

Structure (SMILES): CSc1ncnc2c1ncn2C1CCCO1 (stereo not given)
- growth (NCI-H23 lung): 96.1%
- growth (NCI-H226 lung): 90.1%
- growth (NCI-H322M lung): 90.9%
- growth (HOP-62 NSCLC): 99.7%
- growth (NCI-H460 lung): 105%
- growth (HOP-92 NSCLC): 141%
- growth (NCI-H522 lung): 121%
- growth (A549/ATCC NSCLC): 106%
- growth (786-0 renal): 104%
- growth (COLO 205 colon): 119%

Structure (SMILES): Cc1cc2cc3cc(C)c(N(C)C)cc3[n+](C)c2cc1N(C)C
- growth (NCI-H23 lung): 28.3%
- growth (NCI-H226 lung): 51.6%
- growth (NCI-H322M lung): 25.4%
- growth (HOP-62 NSCLC): 30%
- growth (NCI-H460 lung): 10.9%
- growth (HOP-92 NSCLC): -34.6% (active)
- growth (NCI-H522 lung): -5.03% (active)
- growth (A549/ATCC NSCLC): 25.8%
- growth (786-0 renal): 26.7%
- growth (COLO 205 colon): -19.2% (active)
